Our source for the binding signal values is PMC7862700, “An all-to-all approach to the identification of sequence-specific readers for epigenetic DNA modifications on cytosine”.

Assay in all cases: DAPPL (digital affinity profiling via proximity ligation, sequencing); 10 mM Tris-HCl pH 7.5, 50 mM NaCl, 1 mM DTT, 4% glycerol, room temperature, 30 min; GST-TFs on glutathione beads, 16-mer random dsDNA library, 0.1% formaldehyde crosslink after washing; high values mean tight binding
One test has as its target T1, FLI1 (Homo sapiens, UniProt Q01543 1-452).
T1 sequence: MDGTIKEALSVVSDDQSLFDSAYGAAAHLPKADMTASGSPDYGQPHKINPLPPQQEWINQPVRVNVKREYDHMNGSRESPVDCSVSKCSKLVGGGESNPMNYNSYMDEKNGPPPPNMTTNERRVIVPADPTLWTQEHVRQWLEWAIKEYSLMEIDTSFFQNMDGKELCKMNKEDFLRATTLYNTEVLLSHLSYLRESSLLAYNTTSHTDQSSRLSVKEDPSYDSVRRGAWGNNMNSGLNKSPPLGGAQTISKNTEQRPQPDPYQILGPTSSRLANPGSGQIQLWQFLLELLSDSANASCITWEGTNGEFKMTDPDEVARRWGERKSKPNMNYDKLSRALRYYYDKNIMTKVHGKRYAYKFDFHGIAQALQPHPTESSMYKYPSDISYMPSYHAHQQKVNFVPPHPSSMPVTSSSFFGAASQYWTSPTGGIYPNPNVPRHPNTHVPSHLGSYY
To be noted: protein: recombinant; tags: N-terminal GST; dsDNA, one strand shown. The essentials: (§1)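 Pools of DNA-barcoded human transcription factors, expressed in yeast as GST fusions on glutathione beads and combined with a tag-only sample, were incubated with 200 nmole of a 16-mer random double-stranded DNA library. Incubation took 30 min at room temperature in Tris/NaCl/DTT/glycerol buffer and was followed by washing, 0.1% formaldehyde crosslinking, proximity ligation (BsaI/T4 ligase, 1 h, 37 °C), PCR amplification and sequencing on an Illumina NextSeq500. Binding signal is the ratio of a hexamer's read frequency for a factor to its frequency for the tag-only sample.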

The next test concerns the target T2, ELK1 (Homo sapiens, UniProt P19419 1-428).
T2 sequence: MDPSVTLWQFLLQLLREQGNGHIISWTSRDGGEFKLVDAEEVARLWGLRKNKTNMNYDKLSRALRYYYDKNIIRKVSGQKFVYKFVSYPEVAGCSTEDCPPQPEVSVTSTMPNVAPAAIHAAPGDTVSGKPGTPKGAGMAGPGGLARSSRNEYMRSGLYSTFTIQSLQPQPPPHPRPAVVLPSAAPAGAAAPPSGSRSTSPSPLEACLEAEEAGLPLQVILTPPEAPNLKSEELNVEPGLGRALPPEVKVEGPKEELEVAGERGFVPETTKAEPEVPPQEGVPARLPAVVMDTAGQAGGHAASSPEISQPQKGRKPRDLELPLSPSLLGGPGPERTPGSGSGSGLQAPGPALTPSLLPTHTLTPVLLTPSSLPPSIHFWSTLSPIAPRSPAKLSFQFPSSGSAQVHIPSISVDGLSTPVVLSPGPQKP
Particulars: protein: recombinant; tags: N-terminal GST; dsDNA, one strand shown. The essentials:
as §1

A further test concerns the target T3, GABPA (Homo sapiens, UniProt Q06546 1-454).
T3 sequence: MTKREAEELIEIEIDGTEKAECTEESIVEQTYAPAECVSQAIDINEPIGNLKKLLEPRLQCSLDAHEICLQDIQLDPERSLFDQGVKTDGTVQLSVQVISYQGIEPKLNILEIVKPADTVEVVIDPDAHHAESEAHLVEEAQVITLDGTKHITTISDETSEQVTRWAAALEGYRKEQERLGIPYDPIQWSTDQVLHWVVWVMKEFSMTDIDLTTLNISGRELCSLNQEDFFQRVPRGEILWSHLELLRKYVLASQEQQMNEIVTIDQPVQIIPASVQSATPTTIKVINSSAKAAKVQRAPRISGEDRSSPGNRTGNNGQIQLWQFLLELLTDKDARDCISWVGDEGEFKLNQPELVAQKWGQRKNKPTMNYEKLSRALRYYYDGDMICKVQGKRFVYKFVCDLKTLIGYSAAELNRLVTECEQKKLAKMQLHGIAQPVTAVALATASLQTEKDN
To be noted: protein: recombinant; tags: N-terminal GST; dsDNA, one strand shown. A digest of the protocol:
as §1

The next test addresses T4, ERG (Homo sapiens, UniProt P11308 1-479).
T4 sequence: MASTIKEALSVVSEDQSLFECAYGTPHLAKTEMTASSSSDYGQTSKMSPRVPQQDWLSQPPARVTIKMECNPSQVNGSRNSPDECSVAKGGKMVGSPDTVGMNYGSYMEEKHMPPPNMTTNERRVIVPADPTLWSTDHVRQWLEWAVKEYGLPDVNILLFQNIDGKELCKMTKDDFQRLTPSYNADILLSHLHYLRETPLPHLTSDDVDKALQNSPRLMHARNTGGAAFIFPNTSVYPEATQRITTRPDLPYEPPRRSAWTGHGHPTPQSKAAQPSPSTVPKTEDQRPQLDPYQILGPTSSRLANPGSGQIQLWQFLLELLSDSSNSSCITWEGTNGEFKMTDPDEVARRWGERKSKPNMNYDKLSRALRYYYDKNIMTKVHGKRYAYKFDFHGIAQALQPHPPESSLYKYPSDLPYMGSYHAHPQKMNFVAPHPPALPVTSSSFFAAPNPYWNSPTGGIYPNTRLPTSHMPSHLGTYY
To be noted: protein: recombinant; tags: N-terminal GST; dsDNA, one strand shown. The essentials:
as §1

For the next test, the target named is ELF1 (Homo sapiens, UniProt P32519 1-619). Particulars: protein: recombinant; tags: N-terminal GST; dsDNA, one strand shown. The essentials:
as §1

For another test, the target named is T5, EHF (Homo sapiens, UniProt Q9NZC4 1-300).
T5 sequence: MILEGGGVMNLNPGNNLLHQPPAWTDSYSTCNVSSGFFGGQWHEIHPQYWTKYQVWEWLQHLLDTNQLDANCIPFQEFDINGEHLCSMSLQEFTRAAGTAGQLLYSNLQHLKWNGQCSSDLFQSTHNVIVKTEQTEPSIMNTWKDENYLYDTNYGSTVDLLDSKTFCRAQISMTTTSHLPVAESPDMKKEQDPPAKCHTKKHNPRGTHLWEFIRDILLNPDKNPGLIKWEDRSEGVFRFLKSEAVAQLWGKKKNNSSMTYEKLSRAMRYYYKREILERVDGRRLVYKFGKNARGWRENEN
To be noted: protein: recombinant; tags: N-terminal GST; dsDNA, one strand shown. The essentials: as §1

A further test addresses SPI1 (Homo sapiens, UniProt P17947 1-270). To be noted: protein: recombinant; tags: N-terminal GST; dsDNA, one strand shown. A digest of the protocol:
as §1

Another test addresses T6, ELK3 (Homo sapiens, UniProt P41970 1-407).
T6 sequence: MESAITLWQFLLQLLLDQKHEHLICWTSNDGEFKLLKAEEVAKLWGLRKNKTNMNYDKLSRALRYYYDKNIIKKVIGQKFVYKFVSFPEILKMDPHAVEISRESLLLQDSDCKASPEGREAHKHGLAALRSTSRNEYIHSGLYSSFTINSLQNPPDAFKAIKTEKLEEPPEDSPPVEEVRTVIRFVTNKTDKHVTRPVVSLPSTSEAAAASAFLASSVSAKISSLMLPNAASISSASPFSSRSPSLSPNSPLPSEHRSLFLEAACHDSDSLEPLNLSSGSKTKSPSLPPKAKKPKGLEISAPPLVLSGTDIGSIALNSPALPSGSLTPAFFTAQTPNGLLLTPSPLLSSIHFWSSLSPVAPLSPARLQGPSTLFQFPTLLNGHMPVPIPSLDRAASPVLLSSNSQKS
Particulars: protein: recombinant; tags: N-terminal GST; dsDNA, one strand shown. A digest of the protocol:
as §1

The target of a further test is T7, FEV (Homo sapiens, UniProt Q99581 1-238).
T7 sequence: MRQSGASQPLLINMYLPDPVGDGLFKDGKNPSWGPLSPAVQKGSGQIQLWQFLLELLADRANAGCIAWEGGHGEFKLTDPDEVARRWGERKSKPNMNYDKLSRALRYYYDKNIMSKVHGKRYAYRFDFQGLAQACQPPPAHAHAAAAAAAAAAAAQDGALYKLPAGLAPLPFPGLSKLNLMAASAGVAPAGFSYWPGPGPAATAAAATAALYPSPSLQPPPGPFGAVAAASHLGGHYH
Particulars: protein: recombinant; tags: N-terminal GST; dsDNA, one strand shown. The essentials:
as §1

For a further test, the target named is ETV5 (Homo sapiens, UniProt P41161 1-510). Particulars: protein: recombinant; tags: N-terminal GST; dsDNA, one strand shown. A digest of the protocol:
as §1

In the next test the target is HSF1 (Homo sapiens, UniProt Q00613 1-529). Particulars: protein: recombinant; tags: N-terminal GST; chain copies: 3; dsDNA, one strand shown. A digest of the protocol: as §1
Another test concerns the target T8, SPIC (Homo sapiens, UniProt Q8N5J4 1-248).
T8 sequence: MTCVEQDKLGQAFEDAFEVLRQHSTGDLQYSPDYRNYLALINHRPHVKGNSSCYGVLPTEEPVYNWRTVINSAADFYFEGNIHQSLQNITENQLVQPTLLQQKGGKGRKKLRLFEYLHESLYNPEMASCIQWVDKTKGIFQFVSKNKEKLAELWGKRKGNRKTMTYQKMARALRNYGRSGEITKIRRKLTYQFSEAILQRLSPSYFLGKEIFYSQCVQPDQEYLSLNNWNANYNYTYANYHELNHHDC
To be noted: protein: recombinant; tags: N-terminal GST; dsDNA, one strand shown. A digest of the protocol:
as §1

Another test addresses ELF4 (Homo sapiens, UniProt Q99607 1-663). Particulars: protein: recombinant; tags: N-terminal GST; dsDNA, one strand shown. The essentials: as §1
A further test has as its target T9, ELK4 (Homo sapiens, UniProt P28324-2 1-405).
T9 sequence: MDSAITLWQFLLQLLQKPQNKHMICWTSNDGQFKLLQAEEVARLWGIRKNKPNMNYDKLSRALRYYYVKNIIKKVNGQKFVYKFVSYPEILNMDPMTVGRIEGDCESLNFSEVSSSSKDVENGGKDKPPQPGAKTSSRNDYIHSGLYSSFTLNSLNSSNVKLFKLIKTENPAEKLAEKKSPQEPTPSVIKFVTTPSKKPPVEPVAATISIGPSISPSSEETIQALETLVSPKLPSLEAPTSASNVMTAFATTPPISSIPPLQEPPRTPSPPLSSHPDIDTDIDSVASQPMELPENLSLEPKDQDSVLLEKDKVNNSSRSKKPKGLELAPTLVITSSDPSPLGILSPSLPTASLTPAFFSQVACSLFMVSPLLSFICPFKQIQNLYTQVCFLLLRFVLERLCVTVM
Particulars: protein: recombinant; tags: N-terminal GST; dsDNA, one strand shown. The essentials: as §1

The target in another test is T10, ETV2 (Homo sapiens, UniProt O00321 1-342).
T10 sequence: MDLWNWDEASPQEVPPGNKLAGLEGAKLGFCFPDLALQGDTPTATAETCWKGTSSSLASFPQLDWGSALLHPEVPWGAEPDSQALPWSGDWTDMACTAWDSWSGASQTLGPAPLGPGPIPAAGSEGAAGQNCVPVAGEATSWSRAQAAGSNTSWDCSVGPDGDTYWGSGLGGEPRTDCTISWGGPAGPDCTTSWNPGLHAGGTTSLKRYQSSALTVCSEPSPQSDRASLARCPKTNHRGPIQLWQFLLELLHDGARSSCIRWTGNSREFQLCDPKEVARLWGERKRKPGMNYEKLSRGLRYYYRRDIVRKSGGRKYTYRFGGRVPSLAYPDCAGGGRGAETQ
To be noted: protein: recombinant; tags: N-terminal GST; dsDNA, one strand shown. A digest of the protocol: as §1

The target in another test is T11, ELF3 (Homo sapiens, UniProt P78545 1-371).
T11 sequence: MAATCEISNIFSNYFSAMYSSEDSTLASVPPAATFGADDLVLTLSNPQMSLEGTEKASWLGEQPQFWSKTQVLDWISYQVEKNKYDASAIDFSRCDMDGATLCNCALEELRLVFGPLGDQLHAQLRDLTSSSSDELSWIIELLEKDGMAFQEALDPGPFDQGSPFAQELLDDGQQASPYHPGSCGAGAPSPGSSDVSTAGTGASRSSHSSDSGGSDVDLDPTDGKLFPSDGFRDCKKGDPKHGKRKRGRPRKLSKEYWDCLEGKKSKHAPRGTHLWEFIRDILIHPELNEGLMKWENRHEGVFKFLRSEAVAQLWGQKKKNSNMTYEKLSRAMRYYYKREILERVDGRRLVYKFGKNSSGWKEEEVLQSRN
Particulars: protein: recombinant; tags: N-terminal GST; dsDNA, one strand shown. A digest of the protocol:
as §1

The next test has as its target CRX (Homo sapiens, UniProt O43186 1-299). To be noted: protein: recombinant; tags: N-terminal GST; dsDNA, one strand shown. The essentials:
as §1

The target in another test is ETV1 (Homo sapiens, UniProt P50549 1-477). Particulars: protein: recombinant; tags: N-terminal GST; dsDNA, one strand shown. The essentials: as §1
Chain of ETV1 (P50549 whole entry): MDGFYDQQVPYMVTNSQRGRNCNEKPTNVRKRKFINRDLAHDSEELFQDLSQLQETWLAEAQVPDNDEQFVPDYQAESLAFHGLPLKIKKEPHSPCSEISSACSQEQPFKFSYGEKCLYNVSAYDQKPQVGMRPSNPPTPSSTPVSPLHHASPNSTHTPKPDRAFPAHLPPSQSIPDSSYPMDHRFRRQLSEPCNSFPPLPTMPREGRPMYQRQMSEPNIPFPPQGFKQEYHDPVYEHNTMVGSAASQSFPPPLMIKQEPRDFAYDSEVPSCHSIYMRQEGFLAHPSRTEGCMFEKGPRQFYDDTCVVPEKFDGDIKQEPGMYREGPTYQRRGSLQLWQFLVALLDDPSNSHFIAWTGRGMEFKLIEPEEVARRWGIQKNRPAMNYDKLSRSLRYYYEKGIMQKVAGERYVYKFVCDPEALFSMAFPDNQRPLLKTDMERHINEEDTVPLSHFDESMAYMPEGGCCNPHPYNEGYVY

Chain of ETV5 (P41161 whole entry): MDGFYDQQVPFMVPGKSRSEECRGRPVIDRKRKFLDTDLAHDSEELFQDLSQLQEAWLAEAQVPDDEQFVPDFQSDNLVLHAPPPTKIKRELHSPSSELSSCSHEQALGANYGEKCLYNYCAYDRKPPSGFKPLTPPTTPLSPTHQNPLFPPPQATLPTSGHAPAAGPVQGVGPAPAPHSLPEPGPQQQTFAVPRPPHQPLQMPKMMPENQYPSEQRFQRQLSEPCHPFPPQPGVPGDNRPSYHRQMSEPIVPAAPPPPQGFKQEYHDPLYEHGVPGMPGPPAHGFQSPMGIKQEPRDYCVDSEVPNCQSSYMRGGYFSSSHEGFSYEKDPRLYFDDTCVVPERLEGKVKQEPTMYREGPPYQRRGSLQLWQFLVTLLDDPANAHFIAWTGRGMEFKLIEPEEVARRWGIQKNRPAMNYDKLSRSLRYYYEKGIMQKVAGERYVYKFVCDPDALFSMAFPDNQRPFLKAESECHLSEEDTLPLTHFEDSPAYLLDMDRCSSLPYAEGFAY
Chain of HSF1 (Q00613 whole entry): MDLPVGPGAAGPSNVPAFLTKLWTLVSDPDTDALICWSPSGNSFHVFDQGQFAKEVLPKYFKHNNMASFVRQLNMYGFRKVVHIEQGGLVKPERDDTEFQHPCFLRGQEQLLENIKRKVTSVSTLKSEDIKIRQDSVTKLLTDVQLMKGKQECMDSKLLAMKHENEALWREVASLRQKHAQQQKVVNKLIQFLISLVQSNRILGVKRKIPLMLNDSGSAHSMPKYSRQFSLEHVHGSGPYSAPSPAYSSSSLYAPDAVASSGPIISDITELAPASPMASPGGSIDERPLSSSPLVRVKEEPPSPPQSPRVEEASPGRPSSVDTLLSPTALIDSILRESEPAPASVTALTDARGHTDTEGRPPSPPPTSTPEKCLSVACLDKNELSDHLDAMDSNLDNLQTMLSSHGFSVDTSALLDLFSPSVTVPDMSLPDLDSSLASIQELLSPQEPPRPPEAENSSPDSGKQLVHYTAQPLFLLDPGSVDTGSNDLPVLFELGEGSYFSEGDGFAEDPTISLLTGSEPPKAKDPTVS
Chain of ELF4 (Q99607 whole entry): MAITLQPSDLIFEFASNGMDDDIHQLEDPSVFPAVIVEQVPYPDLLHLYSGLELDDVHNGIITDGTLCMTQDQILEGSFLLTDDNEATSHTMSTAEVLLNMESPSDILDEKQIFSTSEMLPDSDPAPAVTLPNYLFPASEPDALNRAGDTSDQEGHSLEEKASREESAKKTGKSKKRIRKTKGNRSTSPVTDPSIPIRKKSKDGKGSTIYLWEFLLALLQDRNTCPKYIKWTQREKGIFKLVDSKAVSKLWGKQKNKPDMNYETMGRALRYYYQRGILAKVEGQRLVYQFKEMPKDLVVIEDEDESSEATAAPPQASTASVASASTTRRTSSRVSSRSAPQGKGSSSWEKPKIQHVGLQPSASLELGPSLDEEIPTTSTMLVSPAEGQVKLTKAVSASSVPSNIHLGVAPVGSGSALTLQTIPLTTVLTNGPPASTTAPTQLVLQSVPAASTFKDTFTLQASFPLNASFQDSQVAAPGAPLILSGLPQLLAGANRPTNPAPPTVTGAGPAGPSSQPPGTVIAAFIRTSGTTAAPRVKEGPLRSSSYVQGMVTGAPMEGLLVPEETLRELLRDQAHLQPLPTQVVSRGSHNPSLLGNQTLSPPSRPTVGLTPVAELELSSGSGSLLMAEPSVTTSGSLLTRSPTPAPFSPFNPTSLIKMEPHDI
Chain of CRX (O43186 whole entry): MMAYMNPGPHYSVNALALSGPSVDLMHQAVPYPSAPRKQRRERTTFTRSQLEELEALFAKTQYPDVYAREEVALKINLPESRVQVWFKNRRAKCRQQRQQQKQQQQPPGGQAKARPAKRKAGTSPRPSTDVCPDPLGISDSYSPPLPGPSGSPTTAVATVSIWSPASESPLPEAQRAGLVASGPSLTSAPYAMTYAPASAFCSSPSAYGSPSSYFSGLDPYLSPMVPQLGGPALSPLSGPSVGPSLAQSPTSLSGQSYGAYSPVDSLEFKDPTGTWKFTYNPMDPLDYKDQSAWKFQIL
Chain of ELF1 (P32519 whole entry): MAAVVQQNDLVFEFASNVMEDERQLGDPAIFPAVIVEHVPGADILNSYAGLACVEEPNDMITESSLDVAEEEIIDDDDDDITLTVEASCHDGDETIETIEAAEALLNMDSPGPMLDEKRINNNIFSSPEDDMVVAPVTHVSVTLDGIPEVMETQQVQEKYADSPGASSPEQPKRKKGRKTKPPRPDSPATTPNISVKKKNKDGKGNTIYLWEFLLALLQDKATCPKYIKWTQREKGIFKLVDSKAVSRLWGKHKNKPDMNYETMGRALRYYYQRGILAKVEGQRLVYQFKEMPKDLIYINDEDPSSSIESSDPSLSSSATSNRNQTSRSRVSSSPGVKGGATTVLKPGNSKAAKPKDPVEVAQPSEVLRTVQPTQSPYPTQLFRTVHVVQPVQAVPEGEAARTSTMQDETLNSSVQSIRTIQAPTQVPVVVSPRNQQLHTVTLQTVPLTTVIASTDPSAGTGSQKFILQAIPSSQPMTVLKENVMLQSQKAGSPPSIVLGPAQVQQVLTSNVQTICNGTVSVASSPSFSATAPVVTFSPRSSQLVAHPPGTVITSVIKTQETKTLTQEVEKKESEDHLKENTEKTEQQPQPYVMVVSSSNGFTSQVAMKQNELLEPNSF

TTACTG: the binding signal was 1.11 fold enrichment (6-mer frequency, TF over GST control) with FLI1; 1.12 fold enrichment (6-mer frequency, TF over GST control) in the test with ELK1; 1.08 fold enrichment (6-mer frequency, TF over GST control) in the test with GABPA; 1.14 fold enrichment (6-mer frequency, TF over GST control) in the test with ERG; 1.09 fold enrichment (6-mer frequency, TF over GST control) with ELF1; 1.18 fold enrichment (6-mer frequency, TF over GST control) with EHF. The binding signal with SPI1 is 1.05 fold enrichment (6-mer frequency, TF over GST control); with ELK3, 1.03 fold enrichment (6-mer frequency, TF over GST control); in the test with FEV it was 1.04 fold enrichment (6-mer frequency, TF over GST control); with ETV5, 1.15 fold enrichment (6-mer frequency, TF over GST control); in the test with HSF1, 1.52 fold enrichment (6-mer frequency, TF over GST control); in the test with SPIC, 1.18 fold enrichment (6-mer frequency, TF over GST control). For the same sequence, the binding signal is 1.11 fold enrichment (6-mer frequency, TF over GST control) with ELF4; 1.16 fold enrichment (6-mer frequency, TF over GST control) in the test with ELK4; 1.12 fold enrichment (6-mer frequency, TF over GST control) with ETV2; 1.21 fold enrichment (6-mer frequency, TF over GST control) with ELF3; 1.84 fold enrichment (6-mer frequency, TF over GST control) in the test with CRX; 1.01 fold enrichment (6-mer frequency, TF over GST control) in the test with ETV1.
